# Measured values: the antibiotic and cytotoxicity screens of Wong et al. (2023)
# Screen size: about 39,000 compounds; about 3,300 (8.5%) were called active. The list comes from a sample in which actives are over-represented; it also holds similar structures and randomly drawn compounds.
# Test system: HepG2
# Experiment: cytotoxicity call (relative viability < 0.9)
# Settings: 10 µM
row,Structure (SMILES),cytotoxicity call
1,C[C@@H]1CN([C@H](C)CO)C(=O)Cc2cc(NC(=O)Nc3cccc4ccccc34)ccc2O[C@H]1CN(C)Cc1ccc(Oc2ccccc2)cc1,inactive
2,CC(=O)OC1CCC2(C)C(CCC3C4CC=C(C(C)=O)C4(C)CCC32)C1 (stereo not drawn) [3-beta-ACETOXYALLOPREG-16-EN-20-ONE ],inactive
3,C[C@@H]1CN([C@H](C)CO)C(=O)c2cc(NS(=O)(=O)c3ccc(F)cc3)ccc2O[C@@H]1CN(C)S(=O)(=O)c1ccc(F)cc1,inactive
4,C[C@H]1CCCCO[C@H](CN(C)Cc2ccc3c(c2)OCO3)[C@@H](C)CN([C@@H](C)CO)C(=O)c2cc(NC(=O)NC3CCCCC3)ccc2O1,inactive
5,C[C@@H]1CN([C@H](C)CO)C(=O)c2cc(NC(=O)CCC(F)(F)F)ccc2O[C@@H]1CN(C)Cc1ccc(Oc2ccccc2)cc1,inactive
6,C[C@@H]1CN([C@@H](C)CO)C(=O)c2cccc(NC(=O)c3ccc(-c4nccs4)cc3)c2O[C@@H]1CN(C)S(=O)(=O)c1ccc(Cl)cc1,inactive
7,COc1ccccc1CNC(=O)C[C@H]1C[C@@H]2c3cc(NC(=O)c4ccc5c(c4)OCO5)ccc3O[C@@H]2[C@H](CO)O1,inactive
8,C[C@@H]1CCCCO[C@@H](CN(C)C(=O)Cc2ccccc2)[C@H](C)CN([C@@H](C)CO)C(=O)c2cc(NC(=O)Nc3ccccc3)ccc2O1,inactive
9,C[C@@H]1CCCCO[C@H](CN(C)S(=O)(=O)c2ccccc2)[C@@H](C)CN([C@H](C)CO)C(=O)c2cc(NC(=O)C3CCCCC3)ccc2O1,inactive
10,COc1ccc(CN(C)C[C@H]2OCCCC[C@@H](C)Oc3ccc(NC(=O)Nc4ccc(OC)cc4)cc3C(=O)N([C@@H](C)CO)C[C@H]2C)cc1,active
11,CC(=O)c1ccc2c(c1)N(CCCN1CCN(CCO)CC1)c1ccccc1S2.O=C(O)C=CC(=O)O,inactive
12,C[C@H]1CN([C@@H](C)CO)C(=O)c2cc(C#CC3CCCC3)cnc2O[C@@H]1CN(C)S(=O)(=O)c1cccc(F)c1,active
13,COc1cccc(CN(C)C[C@@H]2OCc3ccccc3-c3c(n(C)c4ccccc34)C(=O)N([C@@H](C)CO)C[C@@H]2C)c1,inactive
14,C[C@@H]1CN([C@H](C)CO)C(=O)c2cc(NC(=O)Nc3ccc(F)cc3)ccc2O[C@H]1CN(C)Cc1ccc(-c2ccccc2)cc1,inactive
15,C[C@H](CO)N1C[C@H](C)[C@H](CN(C)Cc2ccc(Oc3ccccc3)cc2)Oc2ccc(NC(=O)c3ccncc3)cc2C1=O,active
16,C[C@@H]1CCCCO[C@@H](CN(C)Cc2ccc(C(=O)O)cc2)[C@H](C)CN([C@H](C)CO)C(=O)c2cc(NS(=O)(=O)c3ccccc3)ccc2O1,inactive
17,C[C@H]1CN([C@@H](C)CO)C(=O)c2c(c3ccccc3n2C)-c2ccccc2CO[C@H]1CN(C)C(=O)c1cc(Cl)cc(Cl)c1,inactive
18,COc1ccc(CN(C)C[C@@H]2OCCCC[C@@H](C)Oc3ccc(NC(=O)Nc4ccc(OC)cc4)cc3C(=O)N([C@H](C)CO)C[C@@H]2C)cc1,inactive
19,C[C@@H]1CCCCO[C@@H](CN(C)C(=O)NC2CCCCC2)[C@H](C)CN([C@@H](C)CO)C(=O)c2cc(NC(=O)Nc3cccc4ccccc34)ccc2O1,inactive
20,NCC[C@@H](Cc1ccccc1)c1ccc2c(c1)OCO2,inactive

row,Structure (SMILES),cytotoxicity call
1,C[C@H]1CN([C@@H](C)CO)S(=O)(=O)c2ccc(C#Cc3ccccc3)cc2O[C@H]1CN(C)S(=O)(=O)c1cn(C)cn1,inactive
2,C[C@H]1CCCCO[C@H](CN(C)Cc2ccccc2)[C@@H](C)CN([C@@H](C)CO)C(=O)c2cc(NC(=O)NC3CCCCC3)ccc2O1,active
3,C[C@@H]1CCCCO[C@H](CN(C)CC2CCCCC2)[C@@H](C)CN([C@H](C)CO)C(=O)c2cc(NC(=O)Nc3cccc4ccccc34)ccc2O1,active
4,C[C@H]1CN([C@@H](C)CO)C(=O)c2cccc(NS(=O)(=O)c3cccs3)c2O[C@@H]1CN(C)C(=O)Nc1cccc2ccccc12,active
5,COc1ccc(S(=O)(=O)N(C)C[C@@H]2OCCCC[C@@H](C)Oc3ccc(NC(=O)Nc4ccccc4)cc3C(=O)N([C@@H](C)CO)C[C@@H]2C)cc1,inactive
6,N[C@H]1CCCN(Cc2cccc(O)c2)C1,inactive
7,COc1ccc(NC(=O)N(C)C[C@@H]2OCCCC[C@@H](C)Oc3ccc(NC(=O)Nc4c(C)noc4C)cc3C(=O)N([C@@H](C)CO)C[C@H]2C)cc1,inactive
8,C[C@@H]1CCCCO[C@H](CN(C)S(C)(=O)=O)[C@@H](C)CN([C@H](C)CO)C(=O)c2cc(NC(=O)Nc3ccc(C(F)(F)F)cc3)ccc2O1,inactive
9,COCC(=O)Nc1ccc2c(c1)C(=O)N(C)C[C@@H](OC)[C@H](C)CN(Cc1ccccc1F)[C@H](C)CO2,inactive
10,Cc1ncsc1-c1ccc(CNC(=O)[C@@H]2C[C@@H](O)CN2C(=O)[C@H](C(C)C)N2Cc3ccccc3C2=O)cc1,inactive
11,CN(C)C1CCN(C(=O)c2cnc(-c3noc4cc(-c5cccc(C(F)(F)F)c5)ccc34)s2)CC1,active
12,O=C(O)c1n[nH]c2c1CCCC2,inactive
13,C[C@@H]1CN([C@H](C)CO)C(=O)Cc2cc(NC(=O)C3CC3)ccc2O[C@@H]1CN(C)S(=O)(=O)c1ccc(Cl)cc1,inactive
14,NCc1cc(-c2ccccc2Cl)on1,inactive
15,C[C@H](CO)N1C[C@H](C)[C@@H](CN(C)Cc2ccc(Cl)c(Cl)c2)OCCCC[C@H](C)Oc2ccc(N(C)C)cc2C1=O,inactive
16,COc1ccc(NC(=O)Nc2ccc3c(c2)C(=O)N([C@@H](C)CO)C[C@@H](C)[C@H](CN(C)Cc2ccccc2)OCCCC[C@@H](C)O3)cc1,inactive
17,C[C@@H]1CCCCO[C@@H](CN(C)Cc2ccc(C(F)(F)F)cc2)[C@H](C)CN([C@@H](C)CO)C(=O)c2cc(NC(=O)c3ccccc3)ccc2O1,inactive
18,CC(O)C(=O)O.CCOc1ccc2nc3cc(N)ccc3c(N)c2c1,active
19,C[C@H]1CN([C@@H](C)CO)C(=O)c2c(c3ccccc3n2C)-c2ccccc2CO[C@@H]1CN(C)Cc1ccc(-c2ccccc2)cc1,inactive
20,C[C@@H]1CCCCO[C@@H](CN(C)Cc2ccc3c(c2)OCO3)[C@@H](C)CN([C@H](C)CO)C(=O)c2cc(NC(=O)NC3CCCCC3)ccc2O1,inactive

row,Structure (SMILES),cytotoxicity call
1,C[C@@H]1CCCCO[C@@H](CN(C)CC2CCCCC2)[C@@H](C)CN([C@@H](C)CO)C(=O)c2cc(NC(=O)Nc3ccc(F)cc3)ccc2O1,inactive
2,C[C@@H]1CN([C@H](C)CO)S(=O)(=O)c2ccc(Br)cc2O[C@H]1CN(C)CC1CCOCC1,inactive
3,CC1CC2C3CCC4=CC(=O)C=CC4(C)C3(Cl)C(O)CC2(C)C1(OC(=O)c1ccco1)C(=O)CCl (stereo not drawn),active
4,Cc1ccc(S(=O)(=O)N(C)C[C@@H]2Oc3ccc(NC(=O)Cn4cnnn4)cc3CC(=O)N([C@H](C)CO)C[C@@H]2C)cc1,inactive
5,C=CCOC(=O)[C@H]1[C@@H]2C(=O)O[C@@H](c3ccccc3)[C@@H](c3ccccc3)N2[C@@H](c2ccc(OCCOC(=O)[C@@H]3C[C@@H]4C(=O)N5CCC[C@H]5C(=O)N4[C@@H]3c3cccc(OCCO)c3)cc2)[C@]12C(=O)Nc1ccc(I)cc12,inactive
6,C#CCN(O[C@@H](/C=C/[C@@H](O)CCn1cc(-c2cccc(/C=C/C(=O)NO)c2)nn1)C1CC1)[C@@H](Cc1ccccc1)C(=O)OC,inactive
7,Nc1cccc(=O)[nH]1,inactive
8,CCCCN(CCCC)CCCOC(=O)c1ccc(N)cc1.O=S(=O)(O)O,inactive
9,COc1ccc(CC2c3cc(OC)c(OC)cc3CC[N+]2(C)CCC(=O)OCCCCCOC(=O)CC[N+]2(C)CCc3cc(OC)c(OC)cc3C2Cc2ccc(OC)c(OC)c2)cc1OC.O=S(=O)([O-])c1ccccc1.O=S(=O)([O-])c1ccccc1 (stereo not drawn),inactive
10,C[C@@H]1CN([C@@H](C)CO)C(=O)Cc2cc(NS(=O)(=O)c3cn(C)cn3)ccc2O[C@H]1CN(C)C(=O)NC1CCCCC1,inactive
11,C[C@@H]1CN([C@H](C)CO)C(=O)c2cc(NS(=O)(=O)c3cn(C)cn3)ccc2O[C@@H](C)CCCCO[C@H]1CN(C)S(=O)(=O)c1ccc(F)cc1,inactive
12,C[C@@H]1CN([C@@H](C)CO)C(=O)Cc2cc(NC(=O)Nc3cccc4ccccc34)ccc2O[C@H]1CN(C)Cc1ccccc1,inactive
13,C[C@@H]1CN([C@@H](C)CO)C(=O)c2cccc(NS(=O)(=O)c3ccc(Cl)cc3)c2O[C@@H]1CN(C)Cc1ccc(-c2ccccc2)cc1,active
14,C[C@@H]1CCCCO[C@@H](CN(C)C(=O)Nc2ccccc2)[C@@H](C)CN([C@@H](C)CO)C(=O)c2cc(NS(=O)(=O)c3ccccc3)ccc2O1,inactive
15,COc1ccc(S(=O)(=O)N(C)C[C@H]2OCCCC[C@@H](C)Oc3ccc(NC(=O)C4CCCCC4)cc3C(=O)N([C@H](C)CO)C[C@H]2C)cc1,inactive
16,C[C@@H]1CN([C@H](C)CO)C(=O)c2cc(NC(=O)Nc3ccccc3)ccc2O[C@H]1CN(C)C(=O)Nc1ccc(C(F)(F)F)cc1,inactive
17,COCC(=O)N1C[C@@H](C)[C@H](OC)CN(C)C(=O)c2cc(NC(=O)c3ccc(F)cc3)ccc2OC[C@@H]1C,inactive
18,C[C@@H]1CN([C@@H](C)CO)C(=O)Cc2cc(NC(=O)CCC(F)(F)F)ccc2O[C@@H]1CN(C)Cc1ccc(-c2ccccc2)cc1,inactive
19,COC(=O)[C@H]1CN(C)CCC1=O,inactive
20,COc1ccccc1C#Cc1cnc2c(c1)C(=O)N([C@H](C)CO)C[C@@H](C)[C@H](CN(C)S(=O)(=O)c1cn(C)cn1)O2,active
